Bioassay records: PubChem, National Center for Advancing Translational Sciences (NCATS)
HEK293 viab = cell viability loss counter-screen; HEK-293-SNCA-luc viability, GF-AFC fluorescence, 24 h; Potency, µM (highest dose often 57.1 µM), actives largely listed as cytotoxic; hit rate 0.12% among 150,000; AID 1671193; note: nearly all actives have a fitted effect of over 30% in size
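HEK-293-SNCA-luc cells (1500/well) plated 24 h, then exposed 24 h to a dilution series; GF-AFC added 30 min at 37C, fluorescence 405/540 nm; normalised to medium-only and DMSO wells, Hill fit.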
IP6K1 inh = inhibitors of human IP6K1 | Q92551 | hit rate 0.81% among 140,000 | IP6K1 kinase, ADP-Glo luminescence, 2 h; hits give low values | activity change, % (series mostly up to about 58 µM); in the data active = activity change below about -25%
Target sequence (Q92551 whole entry, looked up): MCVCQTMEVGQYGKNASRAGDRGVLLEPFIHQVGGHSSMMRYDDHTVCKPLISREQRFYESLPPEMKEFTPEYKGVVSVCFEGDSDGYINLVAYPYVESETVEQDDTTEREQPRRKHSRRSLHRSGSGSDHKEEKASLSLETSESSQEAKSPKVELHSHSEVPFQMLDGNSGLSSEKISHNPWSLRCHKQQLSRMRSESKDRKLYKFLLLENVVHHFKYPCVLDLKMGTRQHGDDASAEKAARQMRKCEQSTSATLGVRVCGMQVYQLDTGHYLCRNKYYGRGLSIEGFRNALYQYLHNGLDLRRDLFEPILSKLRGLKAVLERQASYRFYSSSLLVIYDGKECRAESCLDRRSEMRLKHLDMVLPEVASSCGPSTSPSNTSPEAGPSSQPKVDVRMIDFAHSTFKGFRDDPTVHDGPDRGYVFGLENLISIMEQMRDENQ
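ADP-Glo luminescence measures ADP made by human IP6K1 during a 2 h RT reaction with ATP/IP6 (mix at 1.3 mM/130 uM); top library doses 57.5 and 19.1 uM final.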
SNCA expr inh = inhibitors of alpha-synuclein (SNCA) gene expression; HEK-293 SNCA-luciferase knock-in, luminescence, 24 h; Potency, µM (top dose mostly 57.2 µM), usual class: inhibitors; hit rate 0.17% among 140,000; AID 1671194; note: nearly all actives have a fitted effect of over 45% in size
KDM5B inh = KDM5B demethylase inhibition. Q9UGL1. Potency, µM (titrated, usually from 57.7 µM), most hits filed as inhibitors. hit rate 2.6% among 220,000. KDM5B demethylase, FDH-coupled NADH fluorescence (FDH is formaldehyde dehydrogenase); note: nearly all actives have a fitted effect of over 70% in size
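Here, H3K4me3 peptide (12.5 µM in substrate mix) is demethylated by KDM5BΔAP, 200 nM final, after 10 min compound exposure. Formaldehyde product is coupled through FDH (0.25 U/mL in mix) to NADH fluorescence; 30-min ΔRFU feeds dose-response curves.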
Hits are given with their value; n = inactive; u = inconclusive; x = no result given. Sampled rows, rich in hits. Any-hit rate of the full collection: about 2.8%. Unless noted, calls come from the whole dose curve; as a rule, active = well fitted curve in the direction sought with a large enough effect; inconclusive = small, poorly fitted or top-dose-only effect, or another doubt; inactive = no such curve, though single readings can be large; an effect the other way counts as inactive or inconclusive.

SMILES	HEK293 viab	IP6K1 inh	SNCA expr inh	KDM5B inh
CC(=O)N1CCN(C(=O)c2cc3ccccc3[nH]c2=O)CC(O)C1 (configuration not stated)	n	n	n	28µM
CNC(C)c1ccncc1 (configuration not stated)	n	n	n	16µM
Cc1cccc(N2CCN(C(=O)c3noc(-c4ccc5c(c4)OCO5)n3)CC2)c1	n	n	n	u
O=C(Nc1ccc(Oc2ccccc2)cc1)N[C@H]1CO[C@H]2[C@@H]1OC[C@@H]2n1nnnc1Oc1ccc(-n2ccnc2)cc1	n	n	u	n
COc1nccnc1NC1CCN(C(=O)COc2ccccc2C)CC1	n	n	n	32µM
CC[C@@]1(O)CCN(c2nc(N)c3cc(OC)c(OC)cc3n2)C[C@H]1O	n	n	n	32µM
Cn1ccnc1CN1C[C@@H]2C[C@H]1C(=O)N(CC1CC1)c1ccccc1O2	n	n	u	n
O=C(NC1CCCC1)C1CCc2ncc(-c3ccc(F)cc3)n2C1 (configuration not stated)	n	n	n	n
Cn1cccc1-c1nc(-c2nnn3c2COC(c2ccc(Cl)cc2)C3)no1 (configuration not stated)	n	n	n	n
Cc1ccccc1-c1nc2cnccn2c1NCCC(=O)N1CCCCC1	n	n	n	25µM
CC(C)Oc1ccc(CNC(=O)CCn2c(=O)c3cccn3c3ccc(F)cc32)cc1	n	n	n	n
COc1ccc(-c2nc(C3CC3)nc3c2CCN(CC2CC2)CC3)cc1	n	n	n	u
O=C(NCCc1ccccc1F)c1cc(Br)cn2ccnc12	n	n	n	28µM
Cc1nc2scc(CC(=O)NCCC(C)C)n2c(=O)c1-c1cc(C)n(-c2cc(F)ccc2F)n1	n	n	u	28.2µM
COc1ccc(-c2ccnc3nc(C(C)C)nn23)cc1	n	n	n	25.1µM
Cc1c(-c2ccc(F)cc2)[nH]c2ccc(CNCc3cnn(C)c3)cc12	n	n	n	32µM
CC(C)Cc1nc2nccc(-c3ccc(F)cc3)n2n1	n	n	n	u
CN(C)CCNC(=O)C1(C)CN(Cc2ccccc2)Cc2ccc(Nc3ccccc3)nc21 (configuration not stated)	n	n	u	n
CC(C)NC(=O)c1cc(-c2ccccc2)nc2c1cnn2C	n	n	n	x
O=C(Cc1cccc(F)c1)N1CCCC(Cc2nc(C3CCOCC3)no2)C1 (configuration not stated)	n	n	n	28.2µM
COc1cc(F)ccc1-c1ccc2ncn(C3CC3)c(=O)c2n1	n	n	n	32µM
CC(C)(C)c1ccnc(N[C@H]2CO[C@H]3[C@@H]2OC[C@@H]3NC(=O)CCCC(=O)O)n1	n	n	n	n
COc1ncccc1-c1cc2c(nc1-c1ccccc1)nc(C(=O)NCCN(C)C)n2C	u	n	n	16µM
COCCNC(=O)C1(C)CN(Cc2ccccc2)Cc2ccc(N3CCOCC3)nc21 (configuration not stated)	n	n	n	31.6µM
CCN1CCN(CCCNC(=O)c2cn3ccnc(-c4ccc(C)cc4)c3n2)CC1	n	n	n	u
SMILES	HEK293 viab	IP6K1 inh	SNCA expr inh	KDM5B inh
COc1ccc(S(=O)(=O)N2CCN(C)CC2)cn1	x	x	x	n
COC(=O)C1(C(F)(F)F)N=C(N2CCCCC2)Oc2c1c(C)nn2-c1ccccc1 (configuration not stated)	x	x	x	n
CN(CCC(C)(C)O)c1ccc(C(=O)N2CCCCC2CCn2cccn2)cn1 (configuration not stated)	n	n	u	u
COCC(=O)N1CCc2c(sc3ncnc(N4CCN(C)CC4)c23)C1	n	n	n	n
CC(C)(C#N)c1ccc(-c2cc(CO)ccn2)cc1	n	n	n	n
COc1ccc(-c2nccn3cc(C(=O)NCCN4CCCCC4)nc23)cc1	n	n	n	20µM
O=C(NCCc1ccccc1F)c1ccncc1	x	x	x	n
CC(C)(C)CC(=O)N1CCN2C(=O)c3cc(-c4ccccc4)ccc3NC(=O)[C@H]2C1	n	n	n	31.6µM
CC(C)c1ccc(C(=O)N[C@H](C2CCNCC2)C2CC(O)C2)c(=O)n1C (some centres not stated)	n	n	u	25.1µM
Cc1nc2ncccn2c1C(=O)N1C[C@H]2C(=O)NC[C@@]2(C(=O)O)C1	n	n	n	28.2µM
Cc1nn(C)c2c(=O)n(CC(=O)NCc3ccccc3C(F)(F)F)ccc12	x	x	x	n
O=c1cc(-c2ccccn2)oc2c(-c3ccc(CO)cc3)nccc12	n	n	u	28.2µM
Cc1ccc(C(=O)N2CCC(CCC(=O)N3CCN(c4ccccn4)CC3)CC2)cc1	n	n	n	28.2µM
Cc1cn2nc(C(=O)Nc3ccc(N(C)C)cc3)cc2c(N(C)Cc2ccccc2)n1	n	n	n	u
C=CCOC(=O)C1=C(C)N=C2SC=C(CC(=O)N3CCCC3)N2C1c1cccc(OC)c1OC (configuration not stated)	n	n	n	28.2µM
Cc1nc(CCNC(=O)C2CNCCO2)nc2c1CCCC2 (configuration not stated)	n	n	n	n
COc1cc(Br)c(Nc2nc(-c3c(C)nc4ncccn34)cs2)c(Br)c1	6µM	n	x	x
COc1cccc(Nc2ncc(-c3ccc(OC)nc3)c3c2OCC3)c1	n	n	n	u
COCC(=O)N[C@H]1C[C@H]2C(=O)Nc3ccc(/C=C/c4ccccc4)cc3C(=O)N2C1	n	n	n	n
O=C1CC(c2noc(-c3nccc4ccccc34)n2)CN1C1CCCCC1 (configuration not stated)	n	n	n	22µM
CCc1ccccc1NC(=O)c1nc2ccccc2nc1N1CCCCC1	x	x	x	n
O=C1c2cnc(-c3ccc(Oc4ccccc4)cc3)nc2OCCN1CC1CC1	u	n	u	35µM
COCCNC(=O)c1ccc2c(c1)N(C)C(CC(=O)Nc1ccc(N)nc1)CO2 (configuration not stated)	n	n	n	22µM
O=c1cc(-c2ccccn2)oc2c(-c3cn[nH]c3)nccc12	n	n	u	u
Cc1nc2cc(C(=O)N3CC[C@@](C)(O)[C@@H](O)C3)ccc2s1	n	n	n	n
SMILES	HEK293 viab	IP6K1 inh	SNCA expr inh	KDM5B inh
COc1ccc(C(=O)N2CCC3(CC2)N=C(c2ccc(C)cc2)NO3)cc1OC	n	n	n	n
O=C(c1ccc2cc[nH]c2c1)N1CCN(C(=O)c2nnn3c2COC(c2ccccc2)C3)CC1 (configuration not stated)	n	n	n	u
COCC1CN(S(=O)(=O)c2ccc(C)cc2)CC12CCOCC2 (configuration not stated)	u	n	n	n
CN1c2cccnc2CN(CC2CCCCC2)CC[C@H]1CO	n	n	n	28µM
CCCCS(=O)(=O)N[C@@H]1CN(c2ncccn2)C[C@H]1CN(C)C	n	n	n	32µM
O=C(NC1CC1)c1nc(-c2cccnc2)c2ccccn12	n	n	n	89.1µM
CCc1nc2c(=O)n(CC(=O)N(CC)Cc3ccccc3)nc(C)c2s1	n	n	n	n
CCN(C(=O)CCC(=O)N1CCC(C)(c2noc(C)n2)CC1)c1ccccc1	n	n	n	n
CCNC(=O)N(C)Cc1cccc(N2CCN(C(=O)c3c(Cl)cccc3Cl)CC2)c1F	x	n	x	x
